The whole screen tested about 48,000 compounds, of which about 13,000 (27%) showed an effect of 50% or more. The list shows a part of the results.
Each compound was assayed on Wolbachia pipientis (assay: Anti-Wolbachia Cell-Based Screen). Conditions: 5 µM.
Assay type: functional
Set-up: scale not given: in the data most compounds retested in dose-response had high values

Row | SMILES | Percent Effect [%]
1 | Cn1cc(C[C@H]2[C@@H](O)CCN2C(=O)c2ccc[nH]2)cn1 | -3.734
2 | CCOCC1CN(S(=O)(=O)C2CC2)Cc2cnn(C)c21 (configuration not stated) | -2.389
3 | Cc1c[nH]nc1C1CN(c2ncccn2)CCO1 (configuration not stated) | 139.2
4 | OCCOc1nc(-c2ccccc2Cl)no1 | -14.24
5 | CC(C)(C)n1ncc2c(=O)n(CC(=O)NCc3ccccc3)cnc21 | 3.953
6 | CC(=O)N1CCCN(C2CCCCc3ccccc32)CC1 (configuration not stated) | 16.59
7 | Cc1cc2c(cc1C)C(NC1CC1)CCCO2 (configuration not stated) | -4.167
8 | CN(C)C(C(=O)N1CCN(CCn2cccc2)CC1)c1ccc(F)cc1 (configuration not stated) | -11.45
9 | CCCOC1CCCN(C(=O)c2ccnnc2)C1 (configuration not stated) | 0.837
10 | CN(Cc1ccsc1)c1nc(-c2ccccn2)nc2c1CCNCC2 | 9.446
11 | c1cc(CNCc2ccnc(N3CCCC3)c2)c2c(c1)OCO2 | -29.77
12 | COc1c(C2CCCN2C(=O)c2cscn2)c(C)nn1C (configuration not stated) | 88.43
13 | O=C(Nc1ccccc1OCC(F)F)N[C@@H]1C=C[C@H](CO)C1 | -12.74
14 | O=C(CCN1CCCCCC1c1ccco1)N1CCOCC1 (configuration not stated) | 1.206
15 | CC(CNc1nccc(C(C)C)n1)Oc1cccnc1 (configuration not stated) | 15.19
16 | Cc1nc2c(c(C)c1CC(=O)Nc1cccc(C#N)c1)c(=O)[nH]n2C | -6.097
17 | Cc1cc(C(C)(O)CNC(=O)C2(C)CCCC2)c(C)o1 (configuration not stated) | -0.4765
18 | CN(C(=O)C(c1c(F)cccc1Cl)N(C)C)c1nccs1 (configuration not stated) | 2.736
19 | Cc1ccc(NC2CCN(C(=O)COc3cccc(F)c3)CC2)nn1 | 99.48
20 | CN1CCCC2(CCN(C(=O)Cc3cc4c(cc3Cl)OCCO4)C2)C1=O (configuration not stated) | -11.77
21 | Cc1nccn1[C@@H]1CC[C@@H](NC(=O)CCCn2cccn2)[C@H]1O | 100.2

Row | SMILES | Percent Effect [%]
22 | Cn1cc(CCC(=O)NS(=O)(=O)N2CCCc3ccccc32)cn1 | -16.6
23 | Cc1cc(NC(=O)CNC(C)(C)c2ccccc2)on1 | 5.655
24 | Cc1cnn(C2CCCN(C(=O)CCCn3ccnc3C)C2)c1 (configuration not stated) | 111.3
25 | Cc1csc(C(=O)N2CC[C@H](Oc3cccnc3C)[C@@H](O)CC2)c1 | 110.7
26 | COC(=O)c1cc(C(=O)N2CCc3ccc(F)cc3C2C)ccn1 (configuration not stated) | -4.117
27 | CC(C)N1CCCC1c1nc(N(C)C)ncc1I (configuration not stated) | 51.47
28 | CC1CCC(NS(=O)(=O)CC(=O)Nc2ccc(N3CCCC3)cn2)CC1 (configuration not stated) | -1.172
29 | O=C(c1cc[nH]c(=O)c1)N1CCn2c(nnc2-c2ccccc2)C1 | 1.591
30 | COCCN(Cc1ccc(F)cc1Cl)C(=O)c1cc(C)no1 | 3.523
31 | O=C(NCC(O)c1ccc(F)cc1F)c1cccc(F)c1 (configuration not stated) | -1.094
32 | COCCNC(=O)[C@@H]1CCO[C@@H]2CCN(c3ccc(C)nn3)C[C@@H]21 | -1.212
33 | O=C(c1ccc(Cl)cc1)N1CCC(N2CCCCC2=O)CC1 | 103
34 | CC(=O)N1CCC(C(=O)NCCN2CCCCC2)CC1 | 12.8
35 | CCc1nc(C2CCCN(C(=O)CCn3ccccc3=O)C2)no1 (configuration not stated) | -2.479
36 | CCn1c(CN(C)C(C)CSC)nc2c(F)cccc21 (configuration not stated) | -3.593
37 | OC1COCCN(Cc2cccc(N3CCOCC3)c2)C1 (configuration not stated) | -7.923
38 | CC(C)CCS(=O)(=O)CC(=O)N1CCCC1c1cnn(C)c1 (configuration not stated) | 5.656
39 | Cc1cccc(CN2CCC(c3nnc(-c4scnc4C)o3)CC2)c1 | 109.5
40 | COc1nc(N2CCC(CC(N)=O)CC2)ncc1Br | 4.929
41 | Cc1n[nH]c(C)c1NC(=O)CCc1cccc(C2CCCN(C)C2)n1 (configuration not stated) | 122.5
42 | COCCN(CC1CCCO1)C(=O)CCNC(=O)c1ccccc1F (configuration not stated) | 6.163

Row | SMILES | Percent Effect [%]
43 | COCCN1CCC2(CC1)CN(C(=O)C1CC1)c1ccc(F)cc12.O=C(O)C(F)(F)F | -7.452
44 | O=C(Nc1ccccc1)N1C(CN2CCOCC2)[C@]2(O)CC[C@H]1CC2 (some centres not stated) | 91.52
45 | O=C(O)C(F)(F)F.c1cncc(N2CCCn3nnc(COCC4CC4)c3C2)c1 | 122.7
46 | CC(C)N(Cc1cccc(Cl)c1)Cc1nc2c(cnn2C)c(=O)[nH]1 | 119.9
47 | CCCc1cc(C(=O)N2C[C@H](O)[C@@H](N3CCCC3)C2)ccn1 | -25.18
48 | Cc1cccc(CN2CCc3onc(Cn4cccc4)c3C2)n1.O=C(O)C(F)(F)F | 93.67
49 | O=C1CC2(CCN(CCO)CC2)CN1Cc1cc(F)cc(F)c1 | -5.03
50 | CCN1CCCC(O)(CNCc2ccccc2F)C1 (configuration not stated) | 5.055
51 | CC(=O)N1CC(C)CN(C(=O)c2cscn2)c2ccccc21 (configuration not stated) | 95.98
52 | CCN(CC)CCNCC1CCOC(C)(C)C1 (configuration not stated) | 101.9
53 | Cn1c(=O)[nH]c(=O)n2c(CC(=O)Nc3ccc(Cl)c(Cl)c3)cnc12 | 103.6
54 | OCCOc1ccc(NCc2cc(F)cc3cccnc23)cn1 | -4.55
55 | CCS(=O)(=O)N1CC(c2nc(-c3ccsc3)no2)C1 | -8.132
56 | CC1CN(C(=O)CN(Cc2ccccc2Br)C2CC2)CCO1 (configuration not stated) | 15.13
57 | CCCC(=O)NC1CCc2c(ccc(=O)n2Cc2csc(C)n2)C1.O=C(O)C(F)(F)F (configuration not stated) | 92.99
58 | COc1ccc([C@@H]2CN(c3cc(C(=O)O)ccn3)C[C@H]2N(C)C)cc1 | -11.81
59 | CC(C)c1nc2n(n1)CC(NCc1nnnn1C1CC1)CC2 (configuration not stated) | 8.252
60 | Cn1cc(C2CCCN2C(=O)c2cnc(-c3cccs3)s2)cn1 (configuration not stated) | 79.27
61 | Cc1ccc(CNc2ccn(CCC(N)=O)n2)c(Br)c1 | -13.88
62 | O=C1CCNc2ncc(-c3ccccc3Cl)cc2CN1C1CC1 | 75.8

Source: ChEMBL document CHEMBL3988442, “University of Dundee, Small-Polar-MMV Screening Library” (2021)
